# Hit rate of the full screen: of about 13,000 compounds, about 3,200 (25%) showed an effect of 50% or more. Some of the results follow.
# System: P. falciparum stage V gametocytes
# Design: BacTiter-Glo ATP luminescence viability of purified stage V gametocytes in 384-well plates, per cent inhibition versus DMSO
# Conditions: 48 h, 5 µM; inhibitor
row,Structure (SMILES),% Inhibition [%]
1,Cc1cc(NC(=O)Nc2ccc(C#N)cc2)c2ccccc2n1 [TCMDC-138956],16.86
2,CCOc1cc(C(=O)Nc2ccccc2N2CCN(S(C)(=O)=O)CC2)cc(OCC)c1OCC [TCMDC-124994],1.091
3,CCCCOc1ccc(/C=C/c2ccc(-c3c(C)[nH]c(C)c(Cl)c3=O)s2)cc1 [TCMDC-136086],60.63
4,Cn1cncc1-c1ccc2ncnc(Nc3ccc4c(cnn4Cc4ccccc4)c3)c2c1 [TCMDC-137781],-8.163
5,FC(F)(F)c1ccc(N2CCCN(Cc3cccc(-c4ccccc4CNCc4ccc5c(c4)OCO5)c3)CC2)nc1 [TCMDC-140216],-3.324
6,CC(C)C[C@@H](NC(=O)OC(C)(C)C)C(=O)Nc1ccc(Cc2ccc(NC(=O)[C@@H](CC(C)C)NC(=O)OC(C)(C)C)cc2)cc1 [TCMDC-131869],-46.99
7,CC(Oc1ccc(C(=O)c2ccc(F)cc2)cc1)C(=O)N1CCc2ccccc21 (stereo not drawn) [TCMDC-123555],10.82
8,COc1ccc(N2CCN(C(CNC(=O)C3CCCCC3)c3ccc4c(c3)OCO4)CC2)cc1 (stereo not drawn) [TCMDC-124312],30.25
9,CC(C)COc1ccc(Cl)cc1Cc1ccc(-c2nc3ccc(C(F)(F)F)cc3[nH]2)o1 [TCMDC-136563],61.92
10,O=C(/C=C/c1ccc(F)cc1)NC1CCC(CCN2CCc3ccc(-n4cccn4)cc3CC2)CC1 (centres unmarked) [TCMDC-140323],-53.18
11,COC(=O)c1cccc(CNCc2ccc(-c3cccc(-c4nc5ccccc5[nH]4)c3)cc2)c1.O=C(O)C(F)(F)F [TCMDC-132555],70.67
12,CCOc1cccc2nc(NCCCNCc3ccc(Cl)c(Cl)c3)cc(NCCCNCc3ccc(Cl)c(Cl)c3)c12 [TCMDC-139413],102.1
13,CCn1c(CN2CCN(Cc3ccccc3)CC2)nc2cc(NC(=O)c3cccs3)ccc21 [TCMDC-125164],1.939
14,O=c1nc(C=Cc2ccc(Br)cc2)oc2ccccc12 [TCMDC-123878],22.17
15,COc1ccc(CNc2ccnc3cc(OC)ccc23)cc1 [TCMDC-139267],1.914
16,COc1cc(C(=O)Nc2cccc(-c3cn4ccc(C)cc4n3)c2)cc(OC)c1OC [TCMDC-125384],26.29
17,CCCCCCc1ncc(-c2cc3cc(O)c(-c4ccccc4)cc3oc2=O)s1 [TCMDC-124096],-4.644
18,Cc1c(S(=O)(=O)Nc2ccc3nccc(N4CC(C)NC(C)C4)c3c2)sc2ccc(Cl)cc12 (centres unmarked) [TCMDC-139464],2.238
19,O=C(NCCCCN1CCN(c2cccc3c2OCCO3)CC1)c1ccc(NC(=O)c2cc(Cl)cc(Cl)c2)cc1 [TCMDC-138222],-31.39
20,Cc1cccc2[nH]c(-c3cccc(-c4cccc(CN5CCC(CO)CC5)c4)c3)nc12 [TCMDC-133131],-22.3
21,COc1cc2c(cc1OC)-c1cc(=Nc3c(C)cc(C)cc3C)n(C)c(=O)n1CC2 [TCMDC-125545],16.19
22,OCc1ccc2nc3c(cc2c1)-c1cccc2cccc-3c12 [TCMDC-137756],2.597
23,CC(=O)Nc1nc(N)c2c(ccc3c2ccn3CC(C)C)n1 [TCMDC-137971],0.8169
24,COc1cc(C(=O)NCCCN2CCN(c3cccc(Cl)c3)CC2)ccc1-c1cc2cc(Cl)c(Cl)cc2[nH]1 [TCMDC-139622],6.24

row,Structure (SMILES),% Inhibition [%]
1,CN(C)Cc1ccc(O)c(-c2ccc(C(C)(C)C)cc2)n1 [TCMDC-124147],10.19
2,CN(C)c1ccc(-c2ccc(C(=O)NC3CCN(Cc4ccccc4F)CC3)s2)cc1 [TCMDC-134368],-72.91
3,CCC1(c2ccccc2)N=C(N)N(CCCc2ccccc2)C1=O (stereo not drawn) [TCMDC-136547],23.07
4,Cc1ccc(Oc2ccccc2NC(=O)CCc2nc3ccccc3c(=O)[nH]2)cc1 [TCMDC-125459],59.46
5,COc1cccc(Nc2c(C(N)=O)cnc3ccc(-c4ccc([S+](C)[O-])cc4)cc23)c1 (stereo not drawn) [TCMDC-135184],93.94
6,O=C(/C=C/c1ccc(Cl)c(Cl)c1)NCCCCCN1C2CCC1CC(c1c[nH]c3ccccc13)C2 (stereo not drawn) [TCMDC-139239],-9.344
7,Cc1[nH]c(C)c(-c2ccc(OCc3ccc(OC(F)(F)F)cc3)nc2)c(=O)c1Cl [TCMDC-135271],11.85
8,Clc1ccc(CCNCCCCCCNCCc2ccc3c(c2)OCO3)cc1 [TCMDC-132042],88.67
9,CC(C)NCc1cccc(-c2ccc(-c3nc4ccccc4[nH]3)cc2)c1 [TCMDC-132746],23.3
10,Oc1ccc(Nc2nc(NCc3ccccc3)c3ccccc3n2)cc1 [TCMDC-125641],-47.6
11,CC(C)c1cn2c3c(cc(C(=O)N[C@@H](Cc4ccccc4)[C@H](O)CNC4CCOCC4)cc13)N(C)S(=O)(=O)CC2 [TCMDC-135535],2.441
12,CC(C)=CCN1CCC(C(=O)Nc2ccc(-c3nc4ccccc4[nH]3)cc2)CC1 [TCMDC-124613],-52.31
13,CC(C)(C)c1ccc(NC(=O)c2cccc(CN3CCCN(Cc4cccc(O)c4)CC3)c2)cc1 [TCMDC-135983],-11.1
14,O=C(Nc1cccc(C(F)(F)F)c1)c1ccc(S(=O)(=O)NCC2CCCN(CC3CCCCC3)C2)cc1 (centres unmarked) [TCMDC-132777],92.44
15,O=C(Nc1ccc(Cl)cc1)c1ccc(CN2CCCN(Cc3ccc(F)cc3)CC2)cc1 [TCMDC-136408],63.43
16,O=C(Nc1ccccc1)N(Cc1ccc(-c2cccc(CNC3CCCC3)c2)cc1)C1CCN(Cc2ccccc2)CC1 [TCMDC-140601],107.8
17,Cc1ccc(/C=C/C(=O)N2CCC(CCN3CCC(c4c[nH]c5ccccc45)CC3)CC2)cc1C [TCMDC-139762],46.51
18,c1ccc(CCNCc2cccc(-c3ccccc3CNCc3ccc4c(c3)OCO4)c2)nc1 [TCMDC-140068],70.81
19,Cc1ccc(NC(=O)c2ccc(CN3CCCN(Cc4cccc(Cl)c4)CC3)cc2)cc1C [TCMDC-136426],-8.077
20,CN1CCc2cc(O)c(NS(=O)(=O)c3ccc(-c4ccc(Cl)cc4)cc3)cc2CC1 [TCMDC-141501],-85.22
21,O=C(NC1CCC(N2CCN(c3cccc(C(F)(F)F)c3)CC2)CC1)c1cc2ccccc2[nH]1 (centres unmarked) [TCMDC-132885],32.36
22,O=C(Nc1cccc(CN2CCCN(Cc3cccc(Cl)c3)CC2)c1)c1ccc(Cl)c(Cl)c1 [TCMDC-141822],77.55
23,CCN(CC)CCN(Cc1ccc(-c2ccc(C(F)(F)F)cc2)cc1)C(=O)Cn1nc(-c2ccc(C(F)(F)F)cc2)ccc1=O [TCMDC-141575],69.38

# — publication PMC4552634, “A New Set of Chemical Starting Points with Plasmodium falciparum Transmission-Blocking Potential for Antimalarial Drug Discovery” (PLoS ONE, 2015)
